Molecules are shown by their SMILES. For some assays here: Measured potencies and affinities stand elsewhere. Calls of active or inactive are those of the source. The rule behind the calls is not given here.

For assay [1] the following is noted: Ebola virus entry assay, green fluorescence channel.
For assay [2] the following is noted: Ebola virus entry assay, blue channel fluorescence.
The conditions of assay [3]: Ebola virus entry assay, ratio channel.
For assay [4] the following is noted: Ebola virus entry assay, green channel fluorescence.
The conditions of assay [5]: Ebola virus entry assay, reporter ratio channel; Channel type: primary.
For assay [6] the following is noted: Ebola virus entry assay, blue channel (ratio component).
Assay [7] is described as follows: qHTS profiling of the MIPE4 collection as inhibitors of Plasmodium falciparum (DD2) proliferation (Rep 2) (AID 743346). Conditions: P. falciparum Dd2 in erythrocytes, SYBR Green DNA, 72 h; at 28.5 µM (top of the series). Put shortly: (§1)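 Parasite DNA was quantified by SYBR Green I fluorescence (ex 485, em 535 nm) after overnight lysis in saponin/Triton buffer at room temperature. Cultures at 0.3% parasitemia and 2.5% hematocrit were first exposed to compound for 72 h at 37 C; signals were normalised to artemisinin (0.29 uM) and vehicle wells.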

Assay [8] can be described thus: qHTS profiling of the MIPE4 collection as inhibitors of Plasmodium falciparum (HB3) proliferation (AID 743347).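 Note: plate controls were DMSO vehicle wells for no effect and artemisinin wells for full effect.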 Conditions: P. falciparum HB3 in erythrocytes, SYBR Green DNA, 72 h; at 28.5 µM (top of the series). The procedure, abridged:
as §1
Throughout, for efficacy: 0% is about no effect.

Turning to `C#C[C@]1(O)CC[C@H]2[C@@H]3CCc4cc(OC)ccc4[C@H]3CC[C@@]21C`, the efficacy in assay [1] was 19% (inactive). Further, the molecule was called inactive in assay [2], in assay [4] and in assay [6]. The AC50 in assay [3] and in assay [5] was 2.82 µM (active) in each case.
Consider `Oc1cc(O)c2c(c1)O[C@H](c1ccc(O)c(O)c1)[C@H](O)C2`, for which, in assay [1], the efficacy was 34.8% (inactive). The call in assay [2], in assay [3], in assay [4], in assay [5] and in assay [6] was inactive.
`CCCS(=O)c1ccc2nc(NC(=O)OC)[nH]c2c1` (centres undefined): in assay [7], the parasite growth, % of control (lower = inhibition) came out at 101%. Besides, the growth, % of control in assay [8] stood at 81.4%. Further, the efficacy in assay [1] was 23.9% (inactive). Moreover, the molecule was called inactive in assay [2], in assay [3], in assay [4], in assay [5] and in assay [6].
Take `COc1ccc(CN(CCN(C)C)c2ncccn2)cc1`: the efficacy in assay [1] was -18% (inactive). Also, the result in assay [2], in assay [3], in assay [4], in assay [5] and in assay [6] was inactive.
As for `C[C@@H](C1=C(CCN(C)C)Cc2ccccc21)c1ccccn1`, the efficacy in assay [1] was 89% (inactive). Further, the AC50 is 12.6 µM (active) in assay [2], 10 µM (active) in assay [3] and 10 µM (active) in assay [5].
Consider `O=C1C(c2[nH]c3ccccc3c2O)=Nc2ccccc21`, for which the efficacy in assay [1] was 51.6% (inactive). In addition, the result in assay [2], in assay [3] and in assay [5] was inactive.
Take `OC(c1ccccc1)(c1ccccc1)C1CCNCC1`: the efficacy in assay [1] was 37.5% (inactive). Moreover, the AC50 is 20 µM (active) in assay [2], 15.8 µM (active) in assay [3] and 15.8 µM (active) in assay [5].
For the molecule `O=C1c2cccc(O)c2C(=O)c2c(O)cccc21`, the efficacy in assay [1] was -10.2% (inactive). For the same molecule, the call in assay [2], in assay [3], in assay [4], in assay [5] and in assay [6] was inactive.
As to `O=C(O)C1CCC1`, the efficacy in assay [1] is -19% (inactive). Moreover, the result in assay [2], in assay [3], in assay [4], in assay [5] and in assay [6] was inactive.
Regarding `NC(N)=NC(=O)c1nc(Cl)c(N)nc1N`, in assay [7], the parasite growth, % of control (lower = inhibition) was found to be 111%. This molecule had a growth, % of control in assay [8] of 87.1%. The efficacy in assay [1] is -17.5% (inactive). Moreover, the outcome in assay [2], in assay [3], in assay [4], in assay [5] and in assay [6] was inactive.
With `CCCCCCCCCCCCCCCC[n+]1ccccc1`, in assay [1], the efficacy is -209% (inactive). Further, the AC50 in assay [2] was 20 µM (active); in assay [3], 14.1 µM (active); in assay [5], 14.1 µM (active).
For `COc1cc(CC#N)cc(OC)c1OC`, the efficacy in assay [1] was -13.1% (inactive). Also, the call in assay [2], in assay [3], in assay [4], in assay [5] and in assay [6] was inactive.
Regarding `O=C(O)CCC(=O)OC[C@@H](NC(=O)C(Cl)Cl)[C@H](O)c1ccc([N+](=O)[O-])cc1`, the efficacy in assay [1] was 19.1% (inactive). In addition, the molecule was classed as inactive in assay [2], in assay [3], in assay [4], in assay [5] and in assay [6].
In the case of `CNC(=O)c1c(I)c(NC(=O)CCCCC(=O)Nc2c(I)c(C(=O)O)c(I)c(C(=O)NC)c2I)c(I)c(C(=O)O)c1I`, the efficacy in assay [1] is -24% (inactive). Further, the molecule was called inactive in assay [2], in assay [3], in assay [4], in assay [5] and in assay [6].
With `NC(=O)Cc1cccc(C(=O)c2ccccc2)c1N`, the parasite growth, % of control (lower = inhibition) in assay [7] is 114%. For the same molecule, the efficacy in assay [1] is 18% (inactive). The molecule was called inactive in assay [2], in assay [3], in assay [4], in assay [5] and in assay [6].
Regarding `Cc1cccc(Cc2cnc[nH]2)c1C`, in assay [1], the efficacy was -25% (inactive). Also, the molecule was classed as inactive in assay [2], in assay [3], in assay [4], in assay [5] and in assay [6].
Take `CCOC(CN1CCN(CC(C)C(=O)c2ccccc2)CC1)c1ccccc1` (centres undefined): the efficacy in assay [1] was 11.6% (inactive). In addition, the AC50 in assay [2] is 7.08 µM (active); in assay [3], 10 µM (active). Moreover, the outcome in assay [4], in assay [5] and in assay [6] was inactive.
Turning to `OC[C@H]1O[C@@H](O[C@@H]2[C@@H](CO)O[C@](O)(CO)[C@H]2O)[C@H](O)[C@@H](O)[C@H]1O`, in assay [1], the efficacy was -16.4% (inactive). Also, the call in assay [2], in assay [3], in assay [4], in assay [5] and in assay [6] was inactive.
`NC(=O)NNc1ccccc1`: in assay [1], the efficacy was -21.6% (inactive). Moreover, the outcome in assay [2], in assay [3], in assay [4], in assay [5] and in assay [6] was inactive.
As to `CC(C)=CCC/C(C)=C/CC/C(C)=C/C(=O)OCC(=O)[C@@]1(O)CC[C@H]2[C@@H]3CCC4=CC(=O)C=C[C@]4(C)[C@H]3[C@@H](O)C[C@@]21C`, the efficacy in assay [1] is 14.4% (inactive). Besides, the result in assay [2], in assay [3], in assay [4], in assay [5] and in assay [6] was inactive.
Turning to `COc1cc(N)c(Cl)cc1C(=O)NC1CCN(Cc2ccccc2)CC1`, the efficacy in assay [1] was 43.1% (inactive). The AC50 is 31.6 µM (active) in assay [2] and 39.8 µM (active) in assay [5]. Besides, the outcome in assay [3] was inactive.
On to `Oc1ccc(CCNCCCCCCNCCc2ccccc2)cc1O`, for which the efficacy in assay [1] is 30.5% (inactive). Also, the AC50 in assay [2] was 1.12 µM (active); in assay [3], 1 µM (active); in assay [5], 1 µM (active).
Turning to `CC(Cc1ccc2c(c1)OCO2)NO` (centres undefined), the efficacy in assay [1] is -23.6% (inactive). Besides, the outcome in assay [2], in assay [3], in assay [4], in assay [5] and in assay [6] was inactive.
`CN1[C@@H]2CC[C@H]1CC(OC(=O)c1c[nH]c3ccccc13)C2` (some centres undefined): the efficacy in assay [1] was 45% (inactive). Moreover, the molecule was called inactive in assay [2], in assay [3], in assay [4] and in assay [6]. For the same molecule, the AC50 in assay [5] is 39.8 µM (active).
`C#Cc1ccc(-c2ccccc2F)cc1`: the efficacy in assay [1] is 15.3% (inactive). Also, the outcome in assay [2], in assay [3], in assay [4], in assay [5] and in assay [6] was inactive.
`O=C1c2ccccc2C(=O)C1c1ccc(Br)cc1`: in assay [1], the efficacy was -9.92% (inactive). For the same molecule, the molecule was called inactive in assay [2], in assay [3], in assay [4], in assay [5] and in assay [6].

(Values after PubChem BioAssay (NCATS).)
